Out of some 5,500 compounds screened, about 2,000 (36%) were called active. About 18% were inconclusive and are not listed. No stated cut-off is given here; in the data, active means normalized growth mostly below about 0.91 (no sharp cut-off); inconclusive means no clear call, values can overlap the other calls; inactive means mostly above about 0.92. This is one part of the list.
Assay: chemical genetic growth profiling, strain panel (AID 1159580);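 further: tested at 20 µM; growth read once vehicle control cultures reached saturation at 30 °C; 1 = growth at the plate median or of vehicle wells; lower values mean less growth of the strain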
Details: S. cerevisiae deletion strains, growth OD

Measured: normalized growth

CC1(C)O[C@@H]2CC3C4CCC5=CC(=O)C=C[C@]5(C)C4[C@@H](O)C[C@]3(C)[C@]2(C(=O)CO)O1 (stereo not given in full)
inactive: locus YAL021C, strain ccr4, active compounds read low 1.01 | locus YAL026C, strain drs2, active compounds read low 1.01 | locus YAL030W, strain snc1, active compounds read low 1.01 | locus YBL061C, strain skt5, active compounds read low 1 | locus YBR009C, strain hhf1, active compounds read low 1.01 | locus YBR023C, strain chs3, active compounds read low 1 | locus YBR171W, strain sec66, active compounds read low 0.994 | locus YBR231C, strain swc5, active compounds read low 1.01 | locus YBR279W, strain paf1, active compounds read low 1.01 | locus YCL011C, strain gbp2, active compounds read low 1 | locus YCL016C, strain dcc1, active compounds read low 1.01 | locus YCL061C, strain MRC1, active compounds read low 0.999 | locus YCL069W, strain vba3, active compounds read low 0.995 | locus YCR088W, strain abp1, active compounds read low 0.993 | locus YDL005C, strain med2, active compounds read low 0.999 | locus YDL040C, strain nat1, active compounds read low 1 | locus YDR001C, strain nth1, active compounds read low 0.999 | locus YDR069C, strain doa4, active compounds read low 1 | locus YDR137W, strain rgp1, active compounds read low 0.998 | locus YDR159W, strain sac3, active compounds read low 1.02 | locus YDR195W, strain ref2 1 | locus YDR297W, strain sur2, active compounds read low 1 | locus YDR334W, strain swr1, active compounds read low 1.01 | locus YDR335W, strain msn5, active compounds read low 1.01 | locus YDR392W, strain spt3, active compounds read low 0.983 | locus YEL003W, strain gim4, active compounds read low 1.01 | locus YEL037C, strain rad23, active compounds read low 0.994 | locus YEL061C, strain CIN8 (second series), active compounds read low 1 | locus YER015W, strain faa2, active compounds read low 1.01 | locus YER016W, strain bim1, active compounds read low 0.995 | locus YER111C, strain swi4, active compounds read low 1 | locus YER155C, strain BEM2 (second series), active compounds read low 0.984 | locus YFR010W, strain ubp6, active compounds read low 0.996 | locus YGL167C, strain pmr1, active compounds read low 1.01 | locus YGL173C, strain kem1, active compounds read low 1.01 | locus YGL227W, strain vid30, active compounds read low 0.998 | locus YGL240W, strain doc1, active compounds read low 1.01 | locus YGL253W, strain hxk2, active compounds read low 1 | locus YHR013C, strain ard1, active compounds read low 1.02 | locus YHR027C, strain rpn1, active compounds read low 1.01 | locus YHR030C, strain SLT2, active compounds read low 0.988 | locus YHR079C, strain IRE1, active compounds read low 0.974 | locus YHR142W, strain chs7, active compounds read low 1.01 | locus YJL092W, strain hpr5, active compounds read low 0.997 | locus YJL095W, strain BCK1 (second series), active compounds read low 1.01 | locus YJL095W, strain BCK1, active compounds read low 0.985 | locus YJL115W, strain asf1, active compounds read low 1 | locus YJL129C, strain trk1, active compounds read low 1.03 | locus YJL154C, strain vps35, active compounds read low 0.996 | locus YJL164C, strain tpk1, active compounds read low 1.01 | locus YJL166W, strain qcr8, active compounds read low 1.01 | locus YJL187C, strain SWE1, active compounds read low 1 | locus YJR066W, strain TOR1, active compounds read low 0.95 | locus YKL160W, strain elf1, active compounds read low 1.02 | locus YKR026C, strain gcn3, active compounds read low 0.982 | locus YKR091W, strain srl3, active compounds read low 1.01 | locus YLL001W, strain dnm1, active compounds read low 1 | locus YLL026W, active compounds read low 1 | locus YLL041C, strain sdh2, active compounds read low 1 | locus YLR027C, strain aat2, active compounds read low 1.01 | locus YLR113W, strain HOG1, active compounds read low 0.963 | locus YLR221C, strain rsa3, active compounds read low 1.01 | locus YLR258W, strain gsy2, active compounds read low 1 | locus YLR262C, strain YPT6 (second series), active compounds read low 1.01 | locus YLR320W, strain mms22, active compounds read low 1.01 | locus YLR342W, strain FKS1, active compounds read low 1.02 | locus YLR357W, strain rsc2, active compounds read low 0.976 | locus YLR370C, strain arc18, active compounds read low 1.01 | locus YLR384C, strain iki3, active compounds read low 1.01 | locus YML120C, strain ndi1, active compounds read low 1.01 | locus YMR058W, strain fet3, active compounds read low 1.02 | locus YMR125W, strain sto1, active compounds read low 0.992 | locus YMR129W, active compounds read low 1.01 | locus YMR205C, strain PFK2, active compounds read low 0.978 | locus YMR231W, strain pep5, active compounds read low 1 | locus YNL071W, strain lat1, active compounds read low 0.998 | locus YNL183C, strain NPR1, active compounds read low 0.918 | locus YNL209W, strain ssb2, active compounds read low 1.02 | locus YNL248C, strain rpa49, active compounds read low 1.01 | locus YNL322C, strain KRE1 (second series), active compounds read low 0.998 | locus YNR049C, strain mso1, active compounds read low 1.01 | locus YOR001W, strain rrp6, active compounds read low 1.01 | locus YOR070C, strain gyp1, active compounds read low 1 | locus YOR080W, strain dia2, active compounds read low 1 | locus YOR083W, strain WHI5, active compounds read low 1.02 | locus YOR106W, strain vam3, active compounds read low 1 | locus YOR231W, strain MKK1, active compounds read low 0.983 | locus YOR265W, strain rbl2, active compounds read low 1.01 | locus YOR270C, strain vph1, active compounds read low 1.03 | locus YOR290C, strain snf2, active compounds read low 1.01 | locus YPL051W, strain arl3, active compounds read low 1 | locus YPL078C, strain atp4, active compounds read low 0.995 | locus YPL106C, strain sse1, active compounds read low 0.998 | locus YPL240C, strain hsp82, active compounds read low 1 | locus YPL256C, strain CLN2, active compounds read low 0.996
